WRN inhibitor – qHTS for Inhibitors of WRN Helicase; Bifunctional 3'-5' exonuclease/ATP-dependent helicase WRN (Homo sapiens), Q14191; WRN helicase unwinding, fluorescent forked duplex, kinetic; Potency, µM (highest dose often 114 µM), actives largely listed as inhibitors; 360,000 compounds, 0.46% hits; AID 651768, 2012; note: nearly all actives have a fitted effect of over 55% in size
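Kinetic fluorescence helicase assay: unwinding of a quenched forked DNA duplex (100 nM final) with 2 mM ATP final raises red fluorescence (525/598 nm). Compounds sat 15 min at room temperature with 20 nM WRN beforehand.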
POLK inh – qHTS for Inhibitors of Polymerase Kappa; DNA polymerase kappa (Homo sapiens), Q9UBT6; purified Pol kappa, fluorescent DNA synthesis assay, 10 min; Potency, µM (highest dose often 107 µM), actives largely listed as inhibitors; 400,000 compounds, 0.53% hits; AID 588579, 2011
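10 nM Pol kappa preincubated 15 min at room temperature with compounds, then reaction started with substrate at 50 nM final. Fluorescence read kinetically at 0 and 10 min; buffer-only wells served as negative control.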
POLH inh – qHTS for Inhibitors of Polymerase Eta | recombinant Pol eta, fluorescent DNA replication assay | DNA polymerase eta (Homo sapiens), Q9Y253 | 390,000 compounds, 1.2% hits | Potency, µM (series often up to 114 µM), hits mostly inhibitors
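Fluorescent replication assay: 50 nM final substrate added after a 15 min room-temperature compound preincubation with 10 nM enzyme. Signal taken at 0 min and again at 10 min.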
POLI inh – qHTS for Inhibitors of Polymerase Iota | AID 588590, 2011 | Potency, µM (doses to about 115 µM), usual class: inhibitors | Pol iota fluorescent replication assay, 10 min | 390,000 compounds, 1% hits
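Fluorescent replication assay read twice, at 0 min and 10 min after adding 50 nM (final) substrate. Enzyme (10 nM) and compounds were first incubated 15 min at room temperature; enzyme-free buffer wells were negative controls.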
POLB inh – qHTS Assay for Inhibitors of DNA Polymerase Beta. P06746. Pol beta primer extension/strand displacement, fluorescence kinetic. Potency, µM (highest dose often 114 µM), most hits filed as inhibitors. 340,000 compounds, 1.3% hits
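Human Pol beta at 10 nM; strand-displacement substrate 50 nM final. Compound exposure 15 min at room temperature before start, reaction 10 min at room temperature.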
FEN1 inh – qHTS Assay for the Inhibitors of Human Flap endonuclease 1 (FEN1); 390,000 compounds, 0.35% hits; Potency, µM (top dose mostly 114 µM), most hits filed as inhibitors; P39748; AID 588795, 2011; Recombinant FEN1 flap cleavage, fluorescence, 15 min; note: nearly all actives have a fitted effect of over 65% in size
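Concentration–response screening of FEN1 (10 nM): 15 min compound preincubation at room temperature, reaction started with 50 nM substrate and read at 0 and 15 min. Corrected, normalized data were fitted by a four-parameter Hill equation.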
Hits are given with their value; . = inactive; ? = inconclusive; / = not tested or not shown; [ ] = remark or other dose. Most compounds without a hit are left out; they make up all but 2.4% or so of the library. Calls come from the whole dose curve; as a rule, active = well fitted curve in the direction sought with a large enough effect; inconclusive = small, poorly fitted or top-dose-only effect, or another doubt; inactive = no such curve, though single readings can be large; an effect the other way counts as inactive or inconclusive.

SMILES	WRN inhibitor	POLK inh	POLH inh	POLI inh	POLB inh	FEN1 inh
Cc1ccc2c(CC(=O)Nc3sccc3C(N)=O)coc2c1	.	.	?	79µM	.	?
CCCCc1ccc(-c2ccc(C)cc2O)nc1	.	.	.	.	28.2µM	.
O=C(NNC(=O)C1CC(c2cccs2)=NO1)Nc1ccc(Cl)cc1 (configuration not stated)	.	.	.	?	44.7µM	.
O=[N+]([O-])c1ccc(-c2ccc(/C=N/c3c(-c4ccco4)nc4ccccn34)o2)c(Cl)c1	/	/	/	/	.	/
Oc1cccc(C=Nc2cccc3ccccc23)c1O	.[11.6 µM]	35.5µM	.	11.2µM	8.91µM	?
CC(=O)c1ccc(N2CCN(C(=O)COc3ccc4c(c3)CCC4)CC2)cc1	.	?	56µM	79µM	10µM	.
Cc1[nH]nc2c1C(c1ccc(-c3ccc(Cl)cc3)o1)C(C#N)=C(N)O2 (configuration not stated)	?	.	?	.	.	.
CC#CCOCC1CN(C)C(=O)O1 (configuration not stated)	.	/	.	/	/	/
COC(=O)c1cc(NC(=O)[C@H](CCS(C)(=O)=O)N2Cc3ccccc3C2=O)cc(C(=O)OC)c1	/	.	.	.	.	.
O=C1/C(=C\c2ccco2)SC(=S)N1Cc1ccccc1	.	.	?	.	?	.
CS(=O)(=O)Nc1ccc(-c2ccc(/C=C3\SC(N)=NC3=O)o2)cc1	?	.	?	?	40µM	.
Cc1ccc2oc(-c3ccc(NC(=O)COc4ccccc4)cc3O)nc2c1	/	.	/	89µM	/	.
COc1cc(NS(=O)(=O)c2cc(Br)cc3c2N(C(=O)C2CC2)CC3)cc(OC)c1	/	.	.	?	.	.
Cc1ccc(-c2nn(C)c(=O)c3ccccc23)cc1S(=O)(=O)NCCN1CCOCC1	.	.	?	?	.	.
CCc1ccc2c(c1)c(=O)c(C(=O)c1ccccc1)cn2CC(=O)Nc1ccc(C)c(Cl)c1	/	.	?	.	2.82µM	.
O=C(O)c1cc(N=Nc2c(O)ccc3ccccc23)cc(C(=O)O)c1	.	20µM	18µM	.	.	?
COC(=O)C1=C(C)N(CCCC(=O)O)C(=O)NC1c1ccc(C#N)cc1 (configuration not stated)	.[11.6 µM]	.	.	14µM	/	.
COc1ccc(CCNC(=O)CS(=O)(=O)Cc2nc(-c3cccc(Cl)c3)oc2C)cc1OC	/	.	.	.	.	.
COc1cc(N=c2ssnc2Cl)cc(OC)c1	50µM	.	.	.	.	.
Cc1ccc(OCC(=O)Nc2ccc3c(c2)C(=O)NC3=O)cc1	.	.	.	.	32µM	.
COc1ccccc1Cc1c(-c2ccc(C#N)cc2)nc2ccc(Br)cn12	.	/	/	/	/	/
Cc1nc(C(F)(F)F)ccc1C(=O)N1CCC1(C)C(=O)NS(=O)(=O)c1cccc(F)c1 (configuration not stated)	.	/	/	/	/	/
Cc1cc(C)cc(-n2c3nc4ccccc4nc3c3c(=O)n(Cc4ccco4)cnc32)c1	.	.	?	.	35µM	.
O=c1c2ccccc2nc(/C=C/c2cccnc2)n1CCc1ccccc1	?	.	?	7.9µM	.	.
CC1CCN(C(=O)COC(=O)/C=C/c2ccc(Br)o2)CC1	.[11.6 µM]	?	.	18µM	/	.
SMILES	WRN inhibitor	POLK inh	POLH inh	POLI inh	POLB inh	FEN1 inh
O=c1c(CCc2ccccc2)nc2cnc(N3CCNCC3)nc2n1C1CC1	/	.	/	/	/	/
COc1cc2nc(N3CCCCC3)nc(NC3CCN(Cc4ccccc4)CC3)c2cc1OC	/	.	/	.	/	40µM
COc1ccc(OC)c(/C=C2\SC(=S)N(NS(=O)(=O)c3ccc(C)cc3)C2=O)c1	.[11.6 µM]	.	79µM	.	?	.
CCc1ccccc1NS(=O)(=O)c1ccc2[nH]cc(C(=O)NC3CCCC3)c(=O)c2c1	.	.	?	?	?	.
Cn1c(=O)c2c(ncn2CC(O)CNc2ccc(Cl)cc2)n(C)c1=O (configuration not stated)	.	.	.	.	.	.
C[N+]1(C)CC[C@@H](OC(=O)[C@@](O)(c2ccccc2)C2CCCC2)C1	/	.[12 µM]	/	/	/	/
C/C(=N\NC(=O)c1cc2ccccc2cc1O)c1cc2ccccc2o1	?	79µM	56µM	22µM	7.1µM	.
CCOCCOc1cc(NCc2ccccc2)c2ncn(C(C)C)c2c1	.[11.6 µM]	.	.	35µM	/	?
O=C1/C(=C/c2ccco2)SC(=S)N1C1CCS(=O)(=O)C1 (configuration not stated)	.	?	.	?	13µM	.
O=C1c2ccccc2-c2cc([N+](=O)[O-])c([N+](=O)[O-])cc21	/	.	/	2.2µM	/	?
Cc1cc2oc(C(=O)Nc3ccc(S(=O)(=O)Nc4onc(C)c4C)cc3)cc(=O)c2cc1C	/	.	79.4µM	?	.	?
O=c1cc(-c2ccccc2)oc2c(O)c(O)ccc12	/	8.91µM	/	/	/	/
O=C(NCCc1ccc(Cl)cc1)c1ccc(Cn2c(=O)c3cccn3c3cccnc32)cc1	/	.	?	?	11µM	.
O=C(CSc1nnc(-c2cccc(S(=O)(=O)N3CCCC3)c2)n1-c1ccccc1)Nc1cccc(C(=O)O)c1	.	.	.	?	.	.
CCNC(=O)c1ccc(CSc2ccc(Cl)cc2)cc1	.	.	.	79µM	.	.
Cc1ccc(-c2cc(C(=O)Nc3ccc(S(=O)(=O)Nc4nccs4)cc3)c3ccccc3n2)c(C)c1	.	.	35µM	?	.	.
O=C(NCCn1cc(SCc2ccccc2)c2ccccc21)c1cccs1	/	?	.	89µM	.	89µM
Cc1nc2c(=O)[nH]c(=S)n(C)c2nc1C	56.2µM	.	.	?	.	?
CCOc1ccc(-c2nn(-c3ccccc3)cc2/C=C2\SC(=S)N(C3CCS(=O)(=O)C3)C2=O)cc1 (configuration not stated)	.	.	.	.	.	.
COc1ccc(Cl)cc1-c1noc([C@@H]2O[C@H](CO)[C@H](O)[C@H](O)[C@H]2O)n1	.	/	/	/	/	/
Cc1nnc(NC(=O)c2nc(S(=O)(=O)Cc3ccccc3C)ncc2Cl)s1	.	.	56.2µM	?	?	.
CCOC(=O)c1cc2c(=O)n3ccccc3nc2n(CC2CCCO2)c1=NC(=O)c1ccccc1OCC (configuration not stated)	/	.	.	.	.	.
COc1ccc(CCNC(=O)Cn2c(=O)n(-c3ccc(OC)c(OC)c3)c(=O)c3ccccc32)cc1OC	/	79µM	.	?	.	.

Assay outcomes: PubChem, National Center for Advancing Translational Sciences (NCATS)
